Results published in PubChem BioAssay (EPA / NIEHS).
Records with an inconclusive call do not appear. Active and inactive are the calls of the source. How the source made its calls: active means hit-call score of the fitted dose curve at least 0.9, where 1 is the maximum; inconclusive means response in the unintended direction; inactive means score below 0.9.

These compounds were tested against guinea pig Serotonin, 5-Hydroxytryptamine Receptor 4 (5HT4), HTR4 (gene 100135548) (UniProt O70528) (assay: NVS_GPCR_g5HT4: NovaScreen (NVS) G Protein-Coupled Receptor Assay for guinea pig Serotonin, 5-Hydroxytryptamine Receptor 4 (5HT4) (AID 2283294)).
Experimental: NVS_GPCR_g5HT4 is a biochemical, single-readout assay that uses extracted gene-proteins from Guinea pig striatal membranes in a tissue-based cell-free assay. Measurements were taken 1 hour after chemical dosing in a 48-well plate.NVS_GPCR_g5HT4 is one of one assay component(s) measured or calculated from the NVS_GPCR_g5HT4 assay. It is designed to make measurements of radioligand binding, a form of binding reporter, as detected with scintillation counting signals by Filter-based radiodetection technology.Data from the assay component NVS_GPCR_g5HT4 was analyzed into 1 assay endpoint. This assay endpoint, NVS_GPCR_g5HT4, was analyzed in the positive analysis fitting direction relative to DMSO as the negative control and baseline of activity. Using a type of binding reporter, loss-of-signal activity can be used to understand changes in the binding as they relate to the gene Htr4. Furthermore, this assay endpoint can be referred to as a primary readout, because the performed assay has only produced 1 assay endpoint. To generalize the intended target to other relatable targets, this assay endpoint is annotated to the gpcr intended target family, where the subfamily is rhodopsin-like receptor.
Binding assays used specific radioligands (tritiated, iodinated) with non-radioactive competitive displacement ligands in agonist or antagonist protocols (as indicated) and various reference compounds and inhibitors to titrate specific binding to receptors and transporters. Most enzyme assays (CYPs, kinases, phosphatases, proteases, HDACs) used recombinant protein and specific substrates (fluorescence mostly, some colorimetric and radioactive) and inhibitors, followed by a biochemical separation of substrate and product. All assays for the biochemical HTS were initially run in duplicate at a single concentration (10 uM for CYP450 assays and 25 uM for all others). […] Each assay was run with positive and negative controls, and concurrent controls on every plate. The follow-up (secondary) screen tested active chemical-pairs in concentration series, as well as a few additional assays not tested in the primary screen, some selected negative inactives, and several cases re-run in the concentration series for confirmatory purposes.

Sequence of guinea pig Serotonin, 5-Hydroxytryptamine Receptor 4 (5HT4), HTR4 (gene 100135548) (O70528 whole entry, looked up): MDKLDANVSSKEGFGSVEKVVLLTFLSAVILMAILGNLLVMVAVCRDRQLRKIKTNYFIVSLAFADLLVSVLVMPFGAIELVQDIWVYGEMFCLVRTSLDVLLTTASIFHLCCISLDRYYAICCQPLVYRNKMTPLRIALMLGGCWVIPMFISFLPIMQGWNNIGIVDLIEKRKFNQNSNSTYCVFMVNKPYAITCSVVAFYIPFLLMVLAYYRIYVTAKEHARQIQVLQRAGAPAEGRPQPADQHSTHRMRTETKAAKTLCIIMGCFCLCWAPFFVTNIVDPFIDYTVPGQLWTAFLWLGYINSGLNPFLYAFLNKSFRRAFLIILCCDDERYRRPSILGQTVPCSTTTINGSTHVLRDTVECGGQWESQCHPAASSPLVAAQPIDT

Compound | outcome | AC50
Cc1ccc(S(=O)(=O)NC(=O)NN2CCCCCC2)cc1 | inactive | 
CCN(CC)C(=S)SSC(=S)N(CC)CC |  | 19 µM (active)
c1ccc(C(O[C@@H]2CCCN(CCc3ccc4c(c3)OCO4)C2)c2ccccc2)cc1 |  | 3.4 µM (active)
CCCCCCCCCC | inactive | 
C[C@@H](Oc1ccc(CNC(=O)c2cccnc2Oc2ccc3c(c2)OCO3)c(F)c1)C(=O)O | inactive | 
C=CCc1cc(S(=O)(=O)c2ccc(O)c(CC=C)c2)ccc1O |  | 10 µM (active)
Cc1nccn1-c1ccc(Sc2cccc(C3(C(N)=O)CCOCC3)c2)cc1 | inactive | 
CC(C)C(=O)Nc1ccc([N+](=O)[O-])c(C(F)(F)F)c1 |  | 6.71 µM (active)
CCCCOC(=O)c1ccccc1 | inactive | 
O=C(O)c1cccc(C[C@@H]2COc3ccc(OCc4nc5cc(F)ccc5s4)cc3[C@@H]2O)c1 | inactive | 
COc1cc(C(C)C)c2c(c1)S(=O)(=O)N(COc1cc(=O)n3cccc(OCCN4CCCCC4)c3n1)C2=O |  | 1.38 µM (active)
O=S(=O)(O)c1ccc(N=Nc2c(O)ccc3cc(S(=O)(=O)O)ccc23)cc1 |  | 35.6 µM (active)
